{"source": "ChEMBL document CHEMBL1157539", "about": "“Thousands of chemical starting points for antimalarial lead identification” (Nature, 2010)", "assay_type_in_all_cases": "functional", "key": {"Plasmodium falciparum [1]": {"test_system": "Plasmodium falciparum", "assay": "GSK_TCMDC: Inhibition of Plasmodium falciparum 3D7 in whole red blood cells, using parasite LDH activity as an index of growth. Test compounds present at 2uM"}, "Plasmodium falciparum [2]": {"test_system": "Plasmodium falciparum", "assay": "GSK_TCMDC: Inhibition of Plasmodium falciparum Dd2 in whole red blood cells, using parasite LDH activity as an index of growth. Test compounds present at 2uM"}, "HepG2": {"test_system": "HepG2", "assay": "GSK_TCMDC: Percent inhibition of human HepG2 cell line. Test compounds present at 10uM."}}}
{"smiles": "CCN(CC)CC(O)CNc1c2ccc([N+](=O)[O-])cc2nc2cc(OC)c(OC)cc12.Cl", "note": "(stereo not given)", "values": [{"measurement": "Inhibition", "setting": "Plasmodium falciparum [1]", "result": 100, "unit": "%"}, {"measurement": "Inhibition", "setting": "Plasmodium falciparum [2]", "result": 100, "unit": "%"}, {"measurement": "Inhibition", "setting": "HepG2", "result": 78, "unit": "%"}]}
{"smiles": "CN1CCc2cc(CN3CC4(C)CC3CC(C)(C)C4)c(O)cc2C(c2ccccc2)C1.Cl", "note": "(stereo not given)", "values": [{"measurement": "Inhibition", "setting": "Plasmodium falciparum [1]", "result": 98, "unit": "%"}, {"measurement": "Inhibition", "setting": "Plasmodium falciparum [2]", "result": 88, "unit": "%"}, {"measurement": "Inhibition", "setting": "HepG2", "result": 0, "unit": "%"}]}
{"smiles": "CCCC(C)Nc1nc(C)cc(N[C@@H](Cc2ccccc2)C(=O)NCCOc2ccccc2)n1.O=C(O)C(F)(F)F", "note": "(stereo not given in full)", "values": [{"measurement": "Inhibition", "setting": "Plasmodium falciparum [1]", "result": 100, "unit": "%"}, {"measurement": "Inhibition", "setting": "Plasmodium falciparum [2]", "result": 68, "unit": "%"}, {"measurement": "Inhibition", "setting": "HepG2", "result": 10, "unit": "%"}]}
{"smiles": "COc1ccc(NC(=O)C2c3ccccc3C(=O)N(C3CCCC3)C2c2cccs2)cc1OC", "note": "(stereo not given)", "values": [{"measurement": "Inhibition", "setting": "Plasmodium falciparum [1]", "result": 90, "unit": "%"}, {"measurement": "Inhibition", "setting": "Plasmodium falciparum [2]", "result": 96, "unit": "%"}, {"measurement": "Inhibition", "setting": "HepG2", "result": 0, "unit": "%"}]}
{"smiles": "COc1ccc2nccc([C@@H](O)CN3CCC(NCc4cc5ccc(C#N)cc5[nH]4)CC3)c2c1.O=C(O)C(=O)O", "values": [{"measurement": "Inhibition", "setting": "Plasmodium falciparum [1]", "result": 100, "unit": "%"}, {"measurement": "Inhibition", "setting": "Plasmodium falciparum [2]", "result": 39, "unit": "%"}, {"measurement": "Inhibition", "setting": "HepG2", "result": 31, "unit": "%"}]}
{"smiles": "CCCCCCCCc1nc(C)c(Br)c(O)c1Br", "values": [{"measurement": "Inhibition", "setting": "Plasmodium falciparum [1]", "result": 96, "unit": "%"}, {"measurement": "Inhibition", "setting": "Plasmodium falciparum [2]", "result": 95, "unit": "%"}, {"measurement": "Inhibition", "setting": "HepG2", "result": 2, "unit": "%"}]}
{"smiles": "Oc1ccc2nc(NCCCc3ccccc3)nc(NCCCc3ccccc3)c2c1", "values": [{"measurement": "Inhibition", "setting": "Plasmodium falciparum [1]", "result": 100, "unit": "%"}, {"measurement": "Inhibition", "setting": "Plasmodium falciparum [2]", "result": 93, "unit": "%"}, {"measurement": "Inhibition", "setting": "HepG2", "result": 5, "unit": "%"}]}
{"smiles": "CCN(CC)CCN(Cc1ccc(-c2ccc(C(F)(F)F)cc2)cc1)C(=O)Cn1c(CCc2c(F)cc(F)cc2F)nc(=O)c2ccccc21.O=C(O)C(O)C(O)C(=O)O", "values": [{"measurement": "Inhibition", "setting": "Plasmodium falciparum [1]", "result": 89, "unit": "%"}, {"measurement": "Inhibition", "setting": "Plasmodium falciparum [2]", "result": 26, "unit": "%"}, {"measurement": "Inhibition", "setting": "HepG2", "result": 39, "unit": "%"}]}
{"smiles": "CCN(CC)CCN(Cc1ccc(-c2ccc(C(F)(F)F)cc2)cc1)C(=O)Cn1c(CCc2cccc(F)c2F)nc(=O)c2ccc(F)cc21.O=C(O)C(O)C(O)C(=O)O", "values": [{"measurement": "Inhibition", "setting": "Plasmodium falciparum [1]", "result": 98, "unit": "%"}, {"measurement": "Inhibition", "setting": "Plasmodium falciparum [2]", "result": 41, "unit": "%"}, {"measurement": "Inhibition", "setting": "HepG2", "result": 14, "unit": "%"}]}
{"smiles": "Cc1cccc2nc(-c3cccc(-c4cccc(NC(=O)CNC(=O)c5ccc(O)cc5)c4)c3)[nH]c12", "values": [{"measurement": "Inhibition", "setting": "Plasmodium falciparum [1]", "result": 94, "unit": "%"}, {"measurement": "Inhibition", "setting": "Plasmodium falciparum [2]", "result": 49, "unit": "%"}, {"measurement": "Inhibition", "setting": "HepG2", "result": 9, "unit": "%"}]}
